From the supplement of paper PMC13380429

Test system: Vero E6 infected with SARS-CoV-2
Experiment: inhibition of SARS-CoV-2 cytopathic effect; higher = more antiviral protection, active = above 15
Details: 1 nM; 48 h

Row | Structure (SMILES) | inhibition of SARS-CoV-2 cytopathic effect
1 | S=C(NCc1ccc2c(c1)OCO2)N1CCN(c2ncnc3c2oc2ccccc23)CC1 [amuvatinib] | 3.11% (inactive)
2 | CC[N+](CC)(CC)CCC(O)(c1ccccc1)C1CCCCC1 (centres undefined) [tridihexethyl] | -1.22% (inactive)
3 | CC(C)C(N)C(=O)O (stereo in doubt) [L-valine] | 0.78% (inactive)
4 | CCO[C@@H]1OC(=O)C[C@@H]1NC(=O)[C@@H]1CCCN1C(=O)[C@@H](NC(=O)c1ccc(N)c(Cl)c1)C(C)(C)C | -2.56% (inactive)
5 | CCN(CC)CCOC(=O)C1(c2ccccc2)CCCC1 [caramiphen] | -4.57% (inactive)
6 | CCCN(CCC)C1Cc2cc(OC)c(OC)cc2C1 | -0.72% (inactive)
7 | CNc1nc(NCc2ccc(NS(C)(=O)=O)cc2Cl)cc(-c2ccccn2)n1 | -1.79% (inactive)
8 | COc1ccc(CNC(=O)c2sc3nc(C)cc(C)c3c2N)cc1 | 1.68% (inactive)
9 | COCCOc1cnc2ccn([C@H](C)c3nnc4c(F)cc(-c5cnn(C)c5)cn34)c(=O)c2c1 | -0.43% (inactive)
10 | O=C(CN1C2=NCCN2c2ccccc21)c1ccc(-c2ccccc2)cc1 | -0.77% (inactive)
11 | C[C@@H](O)[C@H]1C(=O)N2C(C(=O)O)=C(SCCNC=N)C[C@H]12 [imipenem] | 2.08% (inactive)
12 | O=c1[nH]c2ccccc2n1C1CCN(CCOc2ccccc2)CC1 [oxiperomide] | -1.51% (inactive)
13 | Cc1cccc(NC(=O)CN2CCC(c3ccccn3)CC2)c1 | 1.23% (inactive)
14 | O=C(O)C(=O)O.[NH-][C@@H]1CCCC[C@H]1[NH-].[Pt+2] [oxaliplatin] | 1.5% (inactive)
15 | O=C1C=CC[C@@H]2[C@H]3CCCN4CCC[C@@H](CN12)[C@@H]34 [sophocarpine] | -8.47% (inactive)
16 | COC(=O)[C@H]1[C@H]2C[C@@H]3c4[nH]c5cc(OC)ccc5c4CCN3C[C@H]2C[C@@H](OC(=O)c2cc(OC)c(OC)c(OC)c2)[C@@H]1OC [reserpine] | 1.33% (inactive)
17 | CC(C)[C@H]1c2ccc(F)cc2CC[C@@]1(CCN(C)CCCc1nc2ccccc2[nH]1)OC(=O)C1CC1 | 1.78% (inactive)

Row | Structure (SMILES) | inhibition of SARS-CoV-2 cytopathic effect
18 | CC(C)(C)NC(=O)[C@@H]1CN(Cc2cccnc2)CCN1C[C@@H](O)C[C@@H](Cc1ccccc1)C(=O)N[C@H]1c2ccccc2C[C@H]1O [indinavir] | -3.73% (inactive)
19 | C[C@H](CCC(=O)NCCS(=O)(=O)O)[C@H]1CC[C@H]2[C@@H]3[C@@H](O)C[C@@H]4C[C@H](O)CC[C@]4(C)[C@H]3CC[C@]12C [ursodeoxycholyltaurine] | -1.76% (inactive)
20 | Cc1[nH]c(=O)c(C#N)cc1-c1ccc2nccn2c1 [olprinone] | -2.15% (inactive)
21 | CCCCN(CCCC)CCCOC(=O)c1ccc(N)cc1 [butacaine] | 1.8% (inactive)
22 | CSc1ccccc1OCC(O)CNC(C)C (centres undefined) [tiprenolol] | -1.52% (inactive)
23 | C/C(O)=C(\C#N)C(=O)Nc1ccc(C(F)(F)F)cc1 [teriflunomide] | 3.27% (inactive)
24 | O=C1c2ccccc2C(=O)C1c1ccc(Cl)cc1 [chlorindione] | -5.54% (inactive)
25 | O=C(O)Cc1ccc(OCCNC[C@H](O)c2ccccc2)cc1 | 2.57% (inactive)
26 | c1ccc(CCCN2CCN(CCOC(c3ccccc3)c3ccccc3)CC2)cc1 | 0.71% (inactive)
27 | O=C(Nc1ccc(Cl)cc1)Nc1ccc(Cl)c(Cl)c1 [triclocarban] | -2.22% (inactive)
28 | COc1ccc(Cl)c(Nc2ncnc3cc(OCC4CCN(C)CC4)c(OC)cc23)c1 | -1.15% (inactive)
29 | CC(C)(C)NCC(O)COc1ccc(NC(=O)NC2CCCCC2)cc1 (centres undefined) [talinolol] | 0.2% (inactive)
30 | NC(=O)c1ncn([C@@H]2O[C@H](CO)[C@@H](O)[C@H]2O)c1O [mizoribine] | -1.24% (inactive)
31 | Cc1nc(NC(=O)N2CCC[C@H]2C(N)=O)sc1-c1ccnc(C(C)(C)C(F)(F)F)c1 [alpelisib] | 2.4% (inactive)
32 | NC[C@H]1CC[C@H](C(=O)O)CC1 [tranexamic-acid] | 1.98% (inactive)
33 | Cc1ccc(N(CC2=NCCN2)c2cccc(O)c2)cc1 [phentolamine] | -1.41% (inactive)
34 | O=C(O)c1cc(=O)c2c(OCC(O)COc3cccc4oc(C(=O)O)cc(=O)c34)cccc2o1 [cromoglicic-acid] | -0.6% (inactive)
